The results in this text go back to PubChem BioAssay AID463173 (ICCB-Longwood Screening Facility, Harvard Medical School, 2010).

Hit rate of the full screen: of about 52,000 compounds, about 4,300 (8.3%) were called active. This excerpt belongs to a sample that is enriched for actives. Unmarked numbers belong to inactive results. Rule as the data show it: active = survival mostly below about 52% (no sharp cut-off); inactive = mostly above about 56%.

This assay deals with DeltatarO mutant. Put plainly: S. aureus survival, RN4220 and DeltatarO strains – OD600, teichoic acid synthesis inhibitors, primary screen (AID 463173). The following applies: S. aureus RN4220 wild type/DeltatarO growth, OD600, 18 h, hits give low values, concentration not given here.
As for `CC(C)C(=O)N1N=C(c2cccnc2)CC1(O)C(F)(F)F` (stereo not given), the survival is 66%.
In the case of `CN1CCc2nc3sc4c(=O)[nH]c(=O)[nH]c4c3cc2C1`, the survival was 79%.
Under `N#Cc1cc2c(nc1SCC(=O)Nc1ccc(F)c(Cl)c1)C1CCN2CC1` stands -2% (active); under `Cc1ccc2c(c1)C(Cc1nc3ccccc3c(=O)n1-c1ccc(Br)cc1)C(=O)N2` (stereo not given), 73%.
As to `Cc1ccc(Cn2cccc(C(=O)Nc3cc([N+](=O)[O-])ccc3C)c2=O)cc1`, the survival was 82%.
`CCc1nc2ccccc2c(=O)n1-c1cccc(OC)c1`: the survival is 91%.
Under `Cc1ccc(OCC(=O)N2CCN(CCc3ccncc3)CC2)cc1` stands 86%.
In the case of `CC(=O)NC1CC2CCC(C1)N2` (stereo not given) it was 98%; in that of `COc1ccc(C(=O)Nc2ccc(Cl)cc2C(=O)c2ccccc2)c(OC)c1`, 2% (active).
In the case of `O=S1(=O)N(Cc2ccccc2Cl)CCCN1Cc1ccccc1Cl` it was 10% (active).
As for `Cc1[nH]c2c(C)cccc2c1CCN`, the survival is 37% (active).
For the compound `CN1CCN(c2csc3ccc(F)cc3c2=O)CC1`, the survival is 98%.
In the case of `CCOc1ccc(CN(CCc2ccc3c(c2)OCO3)Cc2cc(OC)ccc2O)cc1` it was 62%.
With `N#Cc1cc2c(nc1SCC(=O)Nc1cccc(F)c1)C1CCN2CC1`, the survival was -4% (active).
In the case of `COc1ccc(OC)c(NC(=O)Cn2cc(C(=O)c3ccccc3F)c3ccccc32)c1` it was 70% (active).
In the case of `CNC(=O)Oc1c(Cl)cc(Cl)cc1Cl` it was 96%.
`Cc1ccc(Cn2cccc(C(=O)Nc3ccc4c(c3)OCCO4)c2=O)cc1`: the survival was 83%.
Take `CC(C)NCc1ccc2c(c1)OCO2`: the survival is 76%.
As to `O=C(Nc1ccc(Cl)cc1C(=O)c1ccccc1)c1ccccc1Br`, the survival was 24% (active).
For `COc1ccc(-n2c(/C=C\c3ccccc3F)nc3ccccc3c2=O)cc1OC`, the survival is 89%.
In the case of `CSc1ncc(C(=O)Nc2ccc(Cl)cc2C(=O)c2ccccc2)c(C)n1` it was 98%; in that of `CCOC(=O)CC1=C(C(=O)OCC)C2(C(=O)N(C)c3ccccc32)C(C#N)=C(N)O1` (stereo not given), 0% (active); in that of `CC(=O)Nc1c(O)[nH]c(=S)[nH]c1=O`, 103%.
As to `COc1ccc(Br)cc1C1SCC(=O)Nc2c1c(C)nn2-c1ccccc1C` (stereo not given), the survival is 43%.
Regarding `CC(C)c1ccc(OCC(=O)N2CCN(CCc3ccncc3)CC2)cc1`, the survival was 44% (active).
In the case of `COC1=CC23CCN(C)C(Cc4ccc(OC)c(O)c42)C3=CC1=O` (stereo not given) it was 84%.
In the case of `C=CCN1C(=O)CN=C(c2cccs2)c2c1sc1c2CCC1` it was 92%; in that of `O=C(COc1ccccc1)N1CCN(CC(O)COc2ccccc2)CC1` (stereo not given), 68%.
Take `Cc1c(C(c2ccc(O)cc2)c2c(O)c3ccccc3oc2=O)c(=O)n(-c2ccccc2)n1C` (stereo not given): the survival is 47% (active).
In the case of `c1cc(CN2CCNCC2)ccn1` it was 105%; in that of `CCCCCn1c(=O)c(C(=O)Nc2ccccc2S(N)(=O)=O)c(O)c2ccccc21`, 0% (active); in that of `COc1ccc(C=C2C(=O)NC(=S)NC2=O)cc1`, 96%.
In the case of `Cc1ccc(OCC(=O)N2CCN(CCc3ccncc3)CC2)cc1C` it was 53%.
As for `COc1ccc(Br)cc1CN1CCN(C(=O)Cc2ccccc2)CC1`, the survival was 73%.
As for `O=C(Nc1ccc(F)c(Cl)c1)N(Cc1ccc2c(c1)OCO2)C1CCN(Cc2ccccc2)CC1`, the survival is 68%.
For `CCN1CCN(C(=O)COc2ccc(S(=O)(=O)N(C)Cc3ccccc3)cc2)CC1`, the survival was 87%.
Turning to `O=C1CN=C(c2ccccc2)c2cc(Cl)ccc2N1Cc1ccc(Cl)cc1`, the survival was 66%.
Under `O=C(c1ccc2c(c1)N(Cc1ccc(F)cc1Cl)C(=O)c1ccccc1S2)N1CCC2(CC1)OCCO2` stands 101%.
Under `CCNCC1(c2ccc(OC)c(OC)c2)CCCC1` stands 94%.
Under `Cc1ccccc1-n1nc(C)c2c1NC(=O)CSC2c1ccc(N(C)C)cc1` (stereo not given) stands 43% (active); under `O=c1c2ccccc2nc(/C=C\c2ccc(F)cc2)n1-c1ccccc1F`, 94%; under `COc1ccc2c(c1OC)C(=O)OC2C1c2cc3c(cc2CCN1C)OCO3` (stereo not given), 69%.
As for `Cc1ccccc1-n1nc(C)c2c1NC(=O)CSC2c1ccccc1C(F)(F)F` (stereo not given), the survival is 39% (active).
`CSc1ccc(C(c2c(O)c3ccccc3oc2=O)c2c(C)n(C)n(-c3ccccc3)c2=O)cc1` (stereo not given): the survival is 128%.
In the case of `O=c1cccc2n1CC1CC2CN(c2nc(Cl)nc(Cl)n2)C1` (stereo not given) it was 80%.
Under `CC1=CC(=O)C2=C(C)CC(O)C3C(C)C(=O)OC3C12` (stereo not given) stands 100%; under `OC1(c2ccc(F)cc2)CC2CCC(C1)N2Cc1nnnn1C1CCCCC1` (stereo not given), 97%; under `O=c1c2ccccc2nc(/C=C\c2cccc(Br)c2)n1-c1ccc(O)cc1`, 100%.
Consider `Cc1cccc(-n2c(/C=C\c3cccc(Br)c3)nc3ccccc3c2=O)c1`, for which the survival was 113%.
Under `CCN(CC)CCSc1nc2ccccc2c(=O)n1-c1ccc(Cl)cc1` stands 148%.
Under `CC(N)Cc1cn(Cc2ccccc2)c2ccccc12` (stereo not given) stands 112%; under `CC(c1ccccc1)n1cncc1C(=O)N1CCCC1=O` (stereo not given), 87%.
In the case of `O=C(COc1cccc(Cl)c1)N1CCN(CCc2ccncc2)CC1` it was 47% (active).
With `COc1ccc(-c2nc(CN3C(=O)CN=C(c4ccccc4)c4ccccc43)c(C)o2)cc1`, the survival was 84%.
For the compound `Cc1cccnc1-n1c(C)nc2ccccc2c1=O`, the survival was 76%.
Under `OC1(c2cccc(F)c2)CC2CCC(C1)N2Cc1nnnn1CCc1ccccc1` (stereo not given) stands 85%; under `Cc1ccc(-c2nc(CN3C(=O)CN=C(c4ccccc4)c4ccccc43)c(C)o2)cc1`, 49%.
Under `Cc1cc(OCC(=O)N2CCN(CCc3ccncc3)CC2)ccc1Cl` stands 49%; under `O=C(Nc1nc2ccccc2s1)c1cccn(Cc2ccccc2)c1=O`, 83%; under `Cc1ccccc1-n1nc(C)c2c1NC(=O)CSC2c1ccc(Cl)cc1` (stereo not given), 21% (active).
In the case of `COc1ccc(OCC(=O)N2CCN(CCc3ccncc3)CC2)cc1`, the survival is 82%.
In the case of `COc1ccc(C2CC(=O)Oc3c2c(=O)oc2ccccc32)c(OC)c1OC` (stereo not given) it was 75%.
Under `O=C(COc1ccc(Cl)cc1)Nc1ccc(Cl)cc1C(=O)c1ccccc1` stands 83%; under `Cc1ccnc(NS(=O)(=O)c2ccc(N=Cc3c(O)n(C)c(=O)n(C)c3=O)cc2)n1`, 93%.
Turning to `O=C(COc1ccc(Br)cc1)Nc1ccc(Cl)cc1C(=O)c1ccccc1`, the survival is 83%.
Under `Cc1nc2ccccc2c(=O)n1-c1cccc(O)c1` stands 96%; under `CCCCC12CN3CC(C)(CN(C1)C3c1ccccn1)C2=O` (stereo not given), 79%.
In the case of `CCN(CC)C(=O)c1ccc(NC(=O)c2ccc(-c3nn(C)c(=O)c4ccccc34)cc2)cc1`, the survival was 68%.
In the case of `O=C(CNC1CCCCC1)N1CCC2(CC1)OCCO2`, the survival is 116%.
In the case of `O=c1c2ccccc2nc(/C=C/c2ccccc2O)n1-c1ccc(Br)cc1`, the survival is 41% (active).
In the case of `Cc1ccc(-n2c(/C=C/c3ccccc3)nc3ccccc3c2=O)cc1Cl` it was 68%.
Consider `N#CC(C#N)=Cc1ccc(Sc2ccccc2)o1`, for which the survival is 72%.
In the case of `Cc1cc(-n2c(/C=C/c3cccs3)nc3ccccc3c2=O)ccc1Br` it was 104%; in that of `Cc1ccc(-n2c(/C=C/c3cc(Br)cs3)nc3ccccc3c2=O)cc1C`, 71%; in that of `CCCOc1ccc(C2SCC(=O)Nc3c2c(C)nn3-c2cccc(C)c2)cc1OC` (stereo not given), 41% (active).
On to `Nc1c(C(=O)Nc2ccc(F)c(Cl)c2)sc2nc3c(cc12)N1CCC3CC1`, for which the survival was 65%.
On to `Cc1cccc(OC(C)C(=O)NCC2(N(C)C)CCCCC2)c1C` (stereo not given), for which the survival was 92%.
In the case of `COc1ccccc1C1SCC(=O)Nc2c1c(C)nn2-c1cccc(C)c1` (stereo not given) it was -1% (active).
Consider `N#CSCC(=O)N1c2ccccc2CCc2ccccc21`, for which the survival was 3% (active).
In the case of `COc1ccc(N=C2SCCCN2C)cc1` it was 99%; in that of `O=c1c2ccccc2nc(/C=C/c2cccc3ccccc23)n1-c1ccc(Cl)cc1`, 78%.
`N#Cc1cc(F)c(N2CCNCC2)cc1Cl`: the survival is 74%.
In the case of `CCc1ccc(-n2nc(C)c3c2NC(=O)CSC3c2ccc(C(=O)OC)cc2)cc1` (stereo not given) it was 64%; in that of `N#Cc1cc2c(nc1SCC(=O)Nc1ccc(C(F)(F)F)cc1)C1CCN2CC1`, 8% (active).
Take `COc1ccc(-c2nc(CN3C(=O)CN=C(c4ccccc4)c4ccccc43)c(C)o2)cc1OC`: the survival was 97%.
For `Cc1ccc(OCC(=O)N2CCN(Cc3ccc(F)cc3)CC2)cc1`, the survival was 156%.
As for `CCOc1ccc(CN2C(=O)c3ccccc3Sc3ccc(C(=O)N4CCC5(CC4)OCCO5)cc32)cc1`, the survival is 74%.
As to `Cc1cccc(-c2nc(CN3C(=O)CN=C(c4ccccc4)c4ccccc43)c(C)o2)c1`, the survival is -2% (active).
`CCN(CC)C(=O)c1ccc(NC(=O)CCn2nc(-c3ccc(Cl)cc3)c3ccccc3c2=O)cc1`: the survival was 47% (active).
Under `COc1ccc(NC(=O)CCc2nc(C3=CCN(Cc4cccc(C)c4)CC3)no2)c(OC)c1` stands 91%.
Turning to `O=C1NC(=O)C(=Cc2ccc(N3CCOCC3)cc2)C(=O)N1`, the survival is 80%.
Take `Cc1ccc(-n2c(/C=C/c3ccc(Br)s3)nc3ccccc3c2=O)cc1C`: the survival was 90%.
Under `Cc1ccc(-n2c(/C=C/c3ccccc3)nc3ccccc3c2=O)cc1C` stands 78%; under `COc1ccccc1-n1c(/C=C/c2ccccc2)nc2ccccc2c1=O`, 67%.
Under `Cc1n[nH]c(C)c1CCN` stands 80%.
